Bioassay records deposited in PubChem by National Center for Advancing Translational Sciences (NCATS).
Rab9 prom act: qHTS Assay for Rab9 Promoter Activators | Huh7 Rab9 promoter-luciferase reporter, luminescence, 24 h | Potency, µM (titrated, usually from 9.22 µM), most hits filed as activators | 320,000 compounds, 2.8% hits | AID 485297, 2010; also: nearly all actives have a fitted effect of over 60% in size
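Using Huh7 cells stably transfected with Rab9 promoter–luciferase, compounds were incubated 24 h at 37 °C, 5% CO2; luciferase luminescence was read 10 min after reagent addition.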
ELG1 genotoxic: qHTS screen for small molecules that induce genotoxicity in human embryonic kidney (HEK293T) cells expressing luciferase-tagged ELG1. HEK293T ELG1-luciferase reporter, luminescence, 16 h. Potency, µM (highest dose often 46 µM), most hits filed as activators. 330,000 compounds, 1.3% hits; also: nearly all actives have a fitted effect of over 60% in size
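Step 1: seed 2,000 HEK293T ELG1-luciferase cells per well. Step 2: add compound or DMSO, incubate 16 hr at 37 °C. Step 3: ONE-Glo, 30 min at room temperature, read luminescence.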
SMN2 splice up: qHTS Assay for Enhancers of SMN2 Splice Variant Expression; AID 1458, 2008; 210,000 compounds, 2.8% hits; HEK293 SMN2-luciferase splicing reporter, luminescence, 30-36 h; Potency, µM (titrated, usually from 46.1 µM), actives largely listed as activators; also: nearly all actives have a fitted effect of over 55% in size
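qHTS luciferase splicing reporter: luminescence rises when SMN2 exon 7 is included in transfected HEK293 cells. Compound exposure lasted 30-36 h at 37C, with 4.5 mM final sodium butyrate as control, followed by a ONE-Glo read.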
FLuc modulator: qHTS profiling assay for firefly luciferase inhibitor/activator using purifed enzyme and Km concentrations of substrates (counterscreen for miR-21 project) | Luciferin 4-monooxygenase (Photinus pyralis), P08659 | purified FLuc, Km substrates, luminescence inhibition | Potency, µM (highest dose often 57.5 µM), hits mostly inhibitors | 360,000 compounds, 6.9% hits; also: nearly all actives have a fitted effect of over 55% in size
Target sequence (P08659 whole entry, looked up): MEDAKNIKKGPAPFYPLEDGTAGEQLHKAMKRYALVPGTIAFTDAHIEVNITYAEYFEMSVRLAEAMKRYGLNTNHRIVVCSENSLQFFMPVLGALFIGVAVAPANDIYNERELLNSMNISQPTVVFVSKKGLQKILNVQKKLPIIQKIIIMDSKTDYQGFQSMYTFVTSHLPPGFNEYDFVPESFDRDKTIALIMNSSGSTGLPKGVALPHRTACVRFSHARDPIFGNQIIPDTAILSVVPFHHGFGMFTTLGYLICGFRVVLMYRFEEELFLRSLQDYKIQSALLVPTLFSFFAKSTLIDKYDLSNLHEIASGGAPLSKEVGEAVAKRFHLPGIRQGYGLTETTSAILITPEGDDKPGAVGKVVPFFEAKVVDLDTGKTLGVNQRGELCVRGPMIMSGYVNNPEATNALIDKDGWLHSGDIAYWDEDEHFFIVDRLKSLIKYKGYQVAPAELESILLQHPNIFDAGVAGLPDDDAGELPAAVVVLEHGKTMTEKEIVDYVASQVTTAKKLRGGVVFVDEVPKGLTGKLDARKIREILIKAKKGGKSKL
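Purified P. pyralis luciferase (10nM final) with 10uM D-luciferin and 10uM ATP (Km levels) in 50mM Tris acetate pH 7.5, 10mM Mg acetate, 0.01% Tween-20, 0.05% BSA; qHTS 6-point titration, ~60 µM downward; luminescence read.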
NPC1 promoter act: qHTS Assay for NPC1 Promoter Activators; Huh7 NPC1 promoter luciferase reporter, 24 h; Potency, µM (titrated, usually from 9.22 µM), actives largely listed as activators; 320,000 compounds, 2.4% hits; AID 485313, 2010; also: nearly all actives have a fitted effect of over 60% in size
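Luminescence read-out of NPC1 promoter-driven luciferase in stably transfected Huh7 cells; compounds delivered in DMSO and left 24 h at 37C, 5% CO2, qHTS titration format.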
p53 reactivator: qHTS assay for re-activators of p53 using a Luc reporter; H1299 p53-A138V BP100-luciferase reporter, luminescence, 24 h; Potency, µM (doses to about 92.2 µM), usual class: activators; 320,000 compounds, 0.063% hits; AID 504706, 2011; also: nearly all actives have a fitted effect of over 45% in size
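p53-null H1299 cells stably carrying temperature-sensitive p53-A138V and a BP100-luciferase reporter were pinned with compounds (4-point, 1:5 series) and held 24 hrs at 37 deg C. Luminescence was read 10 min after detection reagent.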
Each line names hits and unclear results; the compound was inactive in the other large screens. Shown are actives, neighbours in structure and some others; about 7.4% of the full set was active somewhere. Calls follow the shape of the dose curve; as a rule, active = well fitted curve in the direction sought with a large enough effect; inconclusive = small, poorly fitted or top-dose-only effect, or another doubt; inactive = no such curve, though single readings can be large; an effect the other way counts as inactive or inconclusive.

COc1cccc(NC(=O)C(=O)N/N=C(\C)CC(=O)Nc2ccc(NC(C)=O)cc2)c1	ELG1 genotoxic inconclusive, FLuc modulator 10.7µM, p53 reactivator inconclusive (no result: SMN2 splice up)
O=[N+]([O-])c1ccc(O)c(/C=N/Nc2ccc(Cl)nn2)c1	FLuc modulator inconclusive, NPC1 promoter act 3.16µM, p53 reactivator inconclusive
CCOC(=O)C1=CC(OC(CC)CC)C(NC(C)=O)C(N)C1 (centres undefined)	none (no result: Rab9 prom act, ELG1 genotoxic, FLuc modulator, NPC1 promoter act, p53 reactivator)
Cc1nnc(NC(=O)c2ccc(N3CCCC3=O)cc2)s1	Rab9 prom act 2.24µM, ELG1 genotoxic inconclusive, FLuc modulator 23.9µM, NPC1 promoter act inconclusive, p53 reactivator inconclusive (no result: SMN2 splice up)
CCc1cc2cc(C(=O)N3CCN(c4ccccc4)CC3)sc2s1	none
Cc1ccc(S(=O)(=O)N2CCCCC2)cc1NC(=O)COC(=O)C1(C)CC1(Cl)Cl (centres undefined)	none (no result: SMN2 splice up)
O=C(N/N=C/C(Cl)=C\c1ccccc1)c1cccs1	Rab9 prom act 2µM, ELG1 genotoxic inconclusive, FLuc modulator 2.7µM, NPC1 promoter act 2.5µM, p53 reactivator inconclusive (no result: SMN2 splice up)
Cc1ccc(-n2c(=O)c3ccccc3n(CC(=O)Nc3cccc(C(F)(F)F)c3)c2=O)cc1	none (no result: Rab9 prom act, ELG1 genotoxic, NPC1 promoter act, p53 reactivator)
C=CCNC(=O)c1ccc(NC(=O)C2=CSCCO2)cc1	Rab9 prom act 0.79µM, ELG1 genotoxic inconclusive, FLuc modulator 12µM, NPC1 promoter act 0.89µM (no result: SMN2 splice up)
CCOC(=O)c1c(NC(=O)c2nc(SCC)ncc2Cl)sc2c1CCCC2	none (no result: Rab9 prom act, ELG1 genotoxic, NPC1 promoter act, p53 reactivator)
Cc1ccccc1-c1noc(CSc2nc3ccccc3[nH]2)n1	none (no result: Rab9 prom act, ELG1 genotoxic, NPC1 promoter act, p53 reactivator)
NC1=NN=C(c2ccc3c(c2)OCCO3)CS1	Rab9 prom act 0.562µM, SMN2 splice up 2.51µM, FLuc modulator 5.36µM, NPC1 promoter act 1µM
O=C(Nc1ccc2c(c1)OCO2)C1CC(c2ccccc2Cl)=NO1 (centres undefined)	Rab9 prom act 2.5µM, ELG1 genotoxic inconclusive, NPC1 promoter act inconclusive
Cn1c(SCc2ccccc2)nnc1-c1cnccn1	Rab9 prom act 6.3µM
Cc1cc2nc(N3CCN(C(=O)c4cccs4)CC3)sc2cc1C	Rab9 prom act 2.82µM, FLuc modulator inconclusive, NPC1 promoter act 3.98µM (no result: SMN2 splice up)
O=C(CCN1C(=O)S/C(=C\C=C\c2ccccc2)C1=O)Nc1ccc(O)cc1	Rab9 prom act 3.5µM, ELG1 genotoxic 13µM, FLuc modulator inconclusive, NPC1 promoter act 3.5µM, p53 reactivator inconclusive (no result: SMN2 splice up)
Cc1ccc(C(=O)NC(=S)NCC2CCCO2)cc1Br (centres undefined)	SMN2 splice up 20µM, FLuc modulator 19µM, p53 reactivator inconclusive
COc1ccccc1-c1oc2ccccc2c1C#CC1(O)CCCCC1	none (no result: Rab9 prom act, SMN2 splice up, FLuc modulator, NPC1 promoter act)
COCCCn1c(C(=O)NCCN2CCOCC2)cc2c(=O)n3ccccc3nc21	FLuc modulator 2.7µM (no result: SMN2 splice up)
O=C(Nc1nccs1)c1cc2c(s1)-c1ccccc1OC2	Rab9 prom act 3.2µM, ELG1 genotoxic 8.2µM, SMN2 splice up 10µM, FLuc modulator 1.7µM, NPC1 promoter act 2µM
Cc1snc(SCC(=O)c2ccc([N+](=O)[O-])cc2)c1C#N	Rab9 prom act inconclusive, SMN2 splice up inconclusive, FLuc modulator inconclusive, NPC1 promoter act inconclusive, p53 reactivator inconclusive
COc1cc(NC(=O)COCc2cc(-c3ccc4c(c3)OCO4)on2)c(OC)cc1Cl	none (no result: Rab9 prom act, ELG1 genotoxic, SMN2 splice up, NPC1 promoter act, p53 reactivator)
Cc1ccc2nc(NC(=O)CCCc3nc4ccccc4s3)sc2c1	ELG1 genotoxic inconclusive, FLuc modulator 16.9µM
COc1ccc(Cn2c(C(C)C)nc3sc4ccccc4c(=O)c3c2=O)cc1	none (no result: SMN2 splice up)
COc1cccc(OC)c1C(=O)Nc1cccc(-c2ccc(N3CCOCC3)nn2)c1	Rab9 prom act 1.8µM, FLuc modulator 1.5µM, NPC1 promoter act inconclusive, p53 reactivator inconclusive (no result: SMN2 splice up)
CC(=O)c1sc(NC(=O)C2(F)C(F)(F)C(F)(F)C(F)(F)C(F)(F)C2(F)F)nc1C	FLuc modulator inconclusive
O=C(Nc1nc2c(s1)CCCC2)c1cccnc1	Rab9 prom act inconclusive, ELG1 genotoxic 2.1µM, FLuc modulator 12µM, NPC1 promoter act 2.5µM, p53 reactivator inconclusive (no result: SMN2 splice up)
CC(=O)c1cnc2cc(-c3ccccc3)nn2c1C	Rab9 prom act 1.4µM, ELG1 genotoxic 2.2µM, SMN2 splice up 16µM, FLuc modulator 2.4µM, NPC1 promoter act 2.5µM, p53 reactivator inconclusive
